The sample as a whole holds a higher share of hits than the screen did.
p53null 32C tox = qHTS Screen for Compounds that Selectively Target Cancer Cells with p53 Mutations: Cytotoxicity of p53 Null Cells at the Permissive Temperature. 0.62% of 55,000 active. Potency, µM (highest dose often 46.1 µM), without a hit: at the highest dose activity change, negative = cytotoxicity, usual class: cytotoxic. H1299-neo p53 null cells, ATP luminescence, 24 h, 32C. AID 903, 2007;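 also: 0% = DMSO only and -100% = full killing by 100 µM tamoxifen; nearly all actives have a fitted effect of over 55% in size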
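AC50 values derive from Hill modelling of qHTS concentration-response data (up to 46 uM) in H1299-neo cells. Cells were treated 24 h at 32C following overnight attachment at 37C; viability was read as cellular ATP.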
OvCa metastasis = Primary qHTS assay for Inhibitors of ovarian cancer metastasis using an organotypic tumor microenvironment (TME) model | SKOV3ip1-GFP adhesion/invasion on 3D omental model, fluorescence | Potency, µM (doses to about 45.8 µM), inactives show top-dose activity change, negative = inhibition, hits mostly inhibitors | 0.1% of 46,000 active | AID 1963576, 2024;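 also: plate controls were DMSO wells for no effect and tomatine positive control wells for full effect; nearly all actives have a fitted effect of over 65% in size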
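Adhesion/invasion was scored as fixed GFP-labeled SKOV3ip1 cell counts (488/509 nm), normalized to DMSO and tomatine controls. Cancer cells in serum-free medium, with four compound doses (0.36-46 umol/L), sat 2 hr at RT then 16 hr at 37 C on a 48 hr fibroblast/mesothelial/ECM culture.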
p53null 39C tox = qHTS Screen for Compounds that Selectively Target Cancer Cells with p53 Mutations: Cytotoxicity of p53 Null Cells at the Nonpermissive Temperature. H1299 p53-null (neo) cells, 39C, ATPlite viability, 24 h. 0.97% of 55,000 active. Potency, µM (titrated, usually from 46.1 µM), for the others: at the highest dose activity, negative = cell killing, most hits filed as cytotoxic. AID 904, 2007;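 also: 0% = DMSO only and -100% = full killing by 100 µM tamoxifen; nearly all actives have a fitted effect of over 50% in size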
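Temperature-shift cytotoxicity format: compound titrations on p53-null or A138V-expressing H1299 cells held 24 hr at 39C, cell ATP then measured, AC50 from Hill model.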
FH mod = Identification of activators of human fumarate hydratase by quantitative high-throughput screening; Potency, µM (highest dose often 79.9 µM), without a hit: top-dose activity change, negative = inhibition, most hits filed as inhibitors; 0.22% of 54,000 active; AID 1347055, 2019; Fumarate hydratase, mitochondrial (Homo sapiens), P07954; FH coupled MDH/diaphorase resazurin fluorescence, 15 min; also: the screen sought activators but most active calls are inhibition curves; nearly all actives have a fitted effect of over 45% in size
Target sequence (P07954 whole entry, looked up): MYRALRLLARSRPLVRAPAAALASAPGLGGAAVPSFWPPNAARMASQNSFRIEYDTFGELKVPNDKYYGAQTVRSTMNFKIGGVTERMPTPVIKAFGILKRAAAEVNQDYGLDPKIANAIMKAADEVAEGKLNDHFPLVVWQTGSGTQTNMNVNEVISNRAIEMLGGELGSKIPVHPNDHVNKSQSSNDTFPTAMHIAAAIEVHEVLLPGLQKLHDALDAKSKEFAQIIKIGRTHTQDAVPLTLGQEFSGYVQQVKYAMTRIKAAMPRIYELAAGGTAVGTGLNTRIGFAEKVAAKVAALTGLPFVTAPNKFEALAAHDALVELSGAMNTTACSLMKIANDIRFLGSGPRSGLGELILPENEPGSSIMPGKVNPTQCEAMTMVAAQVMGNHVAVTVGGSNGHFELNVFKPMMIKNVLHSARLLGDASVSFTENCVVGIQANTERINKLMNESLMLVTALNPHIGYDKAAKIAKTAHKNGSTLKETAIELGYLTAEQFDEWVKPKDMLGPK
NTMT1 inh = Primary qHTS for Inhibitors of N-terminal methyltransferase 1 (NTMT1): MTaseGlo Assay; N-terminal Xaa-Pro-Lys N-methyltransferase 1 (Homo sapiens), Q9BV86; NTMT1 MTase-Glo SAH luminescence, purified enzyme; Potency, µM (highest dose often 114 µM), inactives show at the top dose activity change, negative = inhibition, actives largely listed as inhibitors; 2.5% of 59,000 active; AID 1645870, 2021;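 also: plate controls were DMSO vehicle for no effect and no enzyme for full effect; nearly all actives have a fitted effect of over 65% in size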
Target sequence (Q9BV86 whole entry, looked up): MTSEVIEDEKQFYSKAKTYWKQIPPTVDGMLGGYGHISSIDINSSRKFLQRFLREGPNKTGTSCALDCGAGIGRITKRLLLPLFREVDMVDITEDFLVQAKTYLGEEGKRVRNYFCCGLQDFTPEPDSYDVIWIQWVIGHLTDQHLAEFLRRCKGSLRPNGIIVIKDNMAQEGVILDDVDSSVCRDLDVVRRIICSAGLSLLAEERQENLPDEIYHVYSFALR
* marks the source's active call; other numbers are inactive results; i = inactive; u = inconclusive; x = no result given; ! = not active in a repeat; [ ] = dose if it differs, or a comment. Calls follow the shape of the dose curve; as a rule, active = well fitted curve in the direction sought with a large enough effect; inconclusive = small, poorly fitted or top-dose-only effect, or another doubt; inactive = no such curve, though single readings can be large; an effect the other way counts as inactive or inconclusive. Unless noted, % is scaled to controls: 0 for no effect and ±100 for the full control effect; potency is read from the fitted curve at half-maximal effect.

SMILES | p53null 32C tox | OvCa metastasis | p53null 39C tox | FH mod | NTMT1 inh
CCn1cc2nc(SCC(=O)Nc3cccc(Cl)c3C)n(Cc3ccc(Cl)cc3)c(=O)c2n1 | -2.9% | i | -8.6% | u | u
CN1CCN(c2nc3c(S(=O)(=O)c4ccc(Cl)cc4)nnn3c3ccsc23)CC1 | -4.5% | 2.6% | -4.8% | -9.5% | 79.4µM*
NC(=O)[C@H](O[C@@H]1O[C@H](CO)[C@@H](O)[C@H](O)[C@H]1O)c1ccccc1 | x | x | x | -1.0%[53.3 µM] | -6.3%[29.8 µM]
Cc1ccc(-n2ncc3c(NCCCN4CCOCC4)ncnc32)cc1C | -2.4% | -1.4% | -13.3% | -4.8% | 50.1µM*
CCOC(=O)c1ccccc1NC(=O)c1c(C)oc2ncnc(N3CCOCC3)c12 | 23.7% | i | -7.3% | 4.9% | u
COc1cc2c(NC3CCN(C4CCCCC4)CC3)nc(N3CCCN(C(C)C)CC3)nc2cc1OCCCN1CCCCC1 | x | x | x | x | 20µM*
Cc1ccc(Cl)cc1NC(=O)c1cnc(N2CCCCC2)c2ccccc12 | -1.7% | -5.4% | 21.7% | -18.6% | 89.1µM*
CN[C@@H]1[C@@H](O)[C@@H](O[C@@H]2[C@@H](O)[C@H](O[C@H]3O[C@H](CN)[C@@H](O)[C@H](O)[C@H]3O)[C@@H](N)C[C@H]2NC(=O)[C@@H](O)CN)OC[C@]1(C)O | x | x | x | 6.0% | 3.9%[57.5 µM]
CCCNC(=O)c1ccc2c(c1)nc1n2CCCCC1 | 12.6µM* | i | 10µM* | -8.0% | -6.4%
Cc1ccccc1NS(=O)(=O)c1ccc2[nH]cc(C(=O)NC3CCCCC3)c(=O)c2c1 | u | -4.3% | -3.0% | u | -17.1%
Cc1nn2c(=O)cc(COC(=O)c3cccc(NC(=O)c4ccc(C(C)(C)C)cc4)c3)nc2s1 | 3.16µM* | 3.2% | 1.26µM* | 6.3% | -0.4%
CC(C)CNCc1ccc(-c2ccccc2S(=O)(=O)N2CCCC2)cc1 | x | x | x | 1.6% | -20.1%[57.5 µM]
NC(=O)C1CCN(c2nc(-c3ccc(F)cc3)cs2)CC1 | x | x | x | x | 79.4µM*
Cc1cccc(CCNC(=O)c2ccc3c(c2)nc2n3CCCCC2)c1 | 10µM* | 0.5% | 10µM* | -7.5% | -23.1%
CCn1c(=O)cc(OCC(=O)N2CCN(c3ccc(C)cc3)C(C)C2)c2ccccc21 (centres undefined) | -4.3% | -3.7% | 25.1µM* | -7.4% | -19.2%
Cc1cccn2c(Nc3ccccc3)c(-c3ccc(N4CCOCC4)cc3)nc12 | -24.4% | -10.8% | -9.0% | -44.1% | -9.9%
COCCCNC(=O)c1ccc2c(c1)nc1n2CCCCC1 | u | -8.1% | 12.6µM* | 9.1% | -1.1%
O=C(NCCCN1CCN(c2ccccc2F)CC1)c1cc2c(s1)-c1ccccc1OC2 | 7.2% | u | 31.6µM* | -18.4% | -1.0%
CCC(C)C1NC(=O)C2CCCN2C(=O)C(C(C)C)NC(=O)c2ccccc2NC(=O)C(Cc2ccc(O)cc2)NC(=O)C(C)NC(=O)C(C(C)O)NC1=O (centres undefined) | x | x | x | 4.0%[20.6 µM] | 6.1%[12.6 µM]
Cc1ccc2nc(-c3ccc(NC(=O)CN4C(=O)c5ccccc5C4=O)cc3)sc2c1 | 22.4µM* | x | x | x | x
CC(C)c1c2cc(-c3ccnc(NC4CCC(NC5CCOCC5)CC4)n3)ccc2nn1C (centres undefined) | x | x | x | -0.8% | 44.7µM*
CCn1cc2nc(SCc3cccc(Cl)c3)n(Cc3ccc(C)cc3)c(=O)c2n1 | 29.5% | 101.4% | -21.6% | u | 4.5%
COc1ccc(C)cc1Nc1nc(N)c2cc(OC)c(OC)cc2n1 | u | u | 10µM* | u | u
CN(CC(=O)N(Cc1ccc(C2CCCCC2)cc1)c1ccc(C(=O)O)c(O)c1)S(=O)(=O)c1c(F)c(F)c(F)c(F)c1F | x | 23.3% | x | -17.5%[53.3 µM] | 31.6µM*
COc1ccc(OC)c(NC(=O)c2nc(S(=O)(=O)Cc3ccc(F)cc3)ncc2Cl)c1 | u | 6.31µM* | 25.1µM* | -7.0% | 13.8%
SMILES | p53null 32C tox | OvCa metastasis | p53null 39C tox | FH mod | NTMT1 inh
Cc1cn([C@H]2C[C@H](N[S+](=O)([O-])Cc3cccc([N+](=O)[O-])c3)[C@@H](CO)O2)c(=O)[nH]c1=O | x | x | x | x | 9.8%
COc1ccc(C2=C(Nc3ccc(C)cc3C)c3ccccc3C2=O)cc1 | 17.0% | 0.7% | 4.5% | x | x
CC[C@]1(O)C[C@H]2CN(CCC3C(=Nc4ccccc43)[C@@](C(=O)OC)(c3cc4c(cc3OC)N(C)[C@H]3[C@@](O)(C(N)=O)[C@H](O)[C@]5(CC)C=CCN6CC[C@]43[C@@H]65)C2)C1 (some centres undefined) | x | x | x | -3.5% | u
O=C(NCCCN1CCN(c2cccc(Cl)c2)CC1)c1cnn(-c2ccc(F)cc2)c1-n1cccc1 | 13.1% | i | 22.4µM* | u | -3.4%
Fc1ccc(Cc2cn3cc(-c4ccccc4)nc3s2)cc1 | 4.47µM* | i | 2µM* | -2.3% | -3.1%
C/C(=N\NC(=S)N1CCC1)c1ccccn1 | x | x | x | x | -5.5%
C1=CCOCc2cc(ccc2OCCN2CCCC2)Nc2nccc(n2)-c2cccc(c2)OCC1 | x | u | x | 1.3%[53.3 µM] | u
Cc1ccc(-c2nnc(NC(=O)c3ccc4c(c3)OCCO4)o2)c(C)c1 | -14.8% | 3.1% | 25.1µM* | 23.6% | 18.7%
CC(=O)Nc1sc2c(c1-c1ccc(F)cc1)CCNC2 | x | x | x | x | -5.3%
O=S(=O)(Nc1nc(CN2CCOCC2)nc2sc3c(c12)CCC3)c1ccc2c(c1)OCCO2 | x | x | x | x | -2.9%
CNCCCOc1cc(F)c(-c2c(Cl)nc3ncnn3c2N[C@@H](C)C(F)(F)F)c(F)c1 | x | x | x | x | 28.2µM*
COc1ccc(CNC(=O)C(=O)Nc2ccccc2OC)cc1 | -1.2% | 5.7% | -1.3% | -18.5% | 15.3%
COCC(=O)N1CCc2cc(-c3csc(NC(=O)c4cc(OC)cc(OC)c4)n3)ccc21 | x | x | x | 8.5% | -16.5%[57.5 µM]
N=c1n(CCN2CCCCC2)c2ccccc2n1CC(O)COc1ccccc1 (centres undefined) | 2.8% | u | -6.6% | -24.9% | 1.1%
O=C(c1ccc(F)c(F)c1Nc1ccc(I)cc1F)N1CC(O)([C@@H]2CCCCN2)C1 | x | x | x | -1.6% | 31.6µM*!
c1cn2cc(-c3ccc4cn[nH]c4c3)nc(Nc3ccc(N4CCOCC4)cc3)c2n1 | x | x | x | -5.5% | 20µM*
Cc1cccc(CCNC(=O)c2ccc3c(c2)nc2n3CCOC2)c1 | u | 3.2% | u | -12.2% | -0.8%
CCCCN(C)CCNC(=O)c1cc(-c2ccc(Cl)s2)nc2ccccc12 | 8.2% | i | 12.6µM* | -1.6% | -1.1%
Cc1[nH]c(C=C2C(=O)Nc3ccc(S(=O)(=O)Cc4c(Cl)cccc4Cl)cc32)c(C)c1C(=O)N1CCC[C@H]1CN1CCCC1 | x | 5.3% | x | 2.5%[53.3 µM] | 6.81µM*
Fc1ccc(C2=CC(c3ccc(F)cc3)n3c(nc4ccccc43)N2)cc1 (centres undefined) | 12.6µM* | i | 10µM* | -3.1% | 8.4%
